Assay outcomes from PubChem BioAssay.
Compounds with a hit are over-represented: about 4.2% of the library has one in this group of screens.
PrPC TRFRET: inhibitors of human cell surface prion protein PrPC, primary screen, cell-based, TR-FRET | Major prion protein (Homo sapiens), P04156 | TR-FRET read-out | inhibition, % at 13.8 µM | 370,000 compounds, 0.43% hits | AID 720596, 2013; in the data active means inhibition above about 24%
FBA Mtb inh: Mtb FBA enzyme inhibitors, primary screen, biochemical, fluorescence, strain H37Rv. 360,000 compounds, 2.3% hits. AID 588726, 2011. inhibition, % at 1 µM. purified M. tuberculosis FBA, fluorescence read-out. Fructose-bisphosphate aldolase (Mycobacterium tuberculosis (strain ATCC 25618 / H37Rv)), …
Target sequence (P9WQA3 whole entry, looked up): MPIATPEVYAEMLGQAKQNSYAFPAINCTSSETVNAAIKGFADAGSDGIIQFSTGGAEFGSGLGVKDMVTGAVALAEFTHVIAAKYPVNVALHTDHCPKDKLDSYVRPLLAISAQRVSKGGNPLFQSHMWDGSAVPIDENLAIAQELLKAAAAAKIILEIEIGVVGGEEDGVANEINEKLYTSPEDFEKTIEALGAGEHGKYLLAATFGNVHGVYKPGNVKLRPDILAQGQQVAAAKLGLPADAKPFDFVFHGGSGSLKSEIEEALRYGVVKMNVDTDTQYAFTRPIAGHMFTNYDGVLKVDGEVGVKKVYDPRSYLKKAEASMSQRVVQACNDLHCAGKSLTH
RecA intein inh: Mtb RecA intein splicing inhibitors, primary screen, biochemical, fluorescence, HTS; cell-free RecA intein splicing; inhibition, % (concentration not given with the values); AID 2221, 2009; 290,000 compounds, 0.75% hits; Protein RecA (Mycobacterium tuberculosis (strain ATCC 25618 / H37Rv)), P9WHJ3; in the data active means inhibition above about 30%
GDH-TPI counter-1: GDH-TPI coupling enzyme inhibitors, primary screen, artefact control for M. tuberculosis FBA inhibitor project, biochemical, absorbance, full deck. inhibition, % at 4.8 µM. GDH-TPI coupled enzyme counterscreen, NADH absorbance. 360,000 compounds, 1.2% hits; in the data active means inhibition above about 30%
BJeLR viability: MLPCN primary cell-based screen for lethality selective to Ras in HRASV12 cells. 300,000 compounds, 0.17% hits. AID 1554, 2009. BJeLR (HRASV12) viability, CellTiter-Glo ATP luminescence, 48 h. inhibition, % (concentration not given with the values); in the data active means inhibition above about 50%
Mtb FBA confirm: M. tuberculosis aldolase blockers, biochemical, fluorescence, strain H37Rv, confirmation | inhibition, % at 1 µM | purified M. tuberculosis FBA, fluorescence read-out | shares compounds with FBA Mtb inh | 5,600 compounds, 78% hits
GDH-TPI counter-2: GDH-TPI coupling enzyme inhibitors, artefact control for M. tuberculosis FBA inhibitor project, biochemical, fluorescence, high throughput; inhibition, % at 1 µM; GDH-TPI coupled enzyme counterscreen; 5,600 compounds, 81% hits; shares compounds with FBA Mtb inh; in the data active means inhibition above about 10%
Numbers stand for hits; i = inactive; nt = not tested or not shown; + = active, no number. Unless noted, no stated cut-off is given here; in the data, active means inhibition above about 27%; inactive means the rest.

SMILES	PrPC TRFRET	FBA Mtb inh	RecA intein inh	GDH-TPI counter-1	BJeLR viability	Mtb FBA confirm	GDH-TPI counter-2
CC1=CC2(C(Cc3ccccc3)N(CC3CC3)C(=NC(=O)c3ccccc3)N2C(=O)OCc2ccccc2)n2c(=O)n(-c3ccccc3)c(=O)n2C1 (stereo unspecified)	i	nt	nt	nt	nt	nt	nt
Cc1cc(Br)cn2c(Cc3ccsc3)c(-c3cccc(Cl)c3)nc12	i	i	nt	nt	nt	nt	nt
O=C(c1cc(Cl)cc(Cl)c1)N1CC[C@H]2[C@H](CCCN2Cc2cc(F)cc(F)c2)C1	i	nt	nt	nt	nt	nt	nt
COCCSc1nc(N)c2c3c(sc2n1)CN(C)CC3	i	52	i	i	i	70	48
CCOC(=O)c1ccccc1NC1CC(=O)N(c2ccccc2C)C1=O (stereo unspecified)	i	102	i	i	i	135	139
O=C(N/N=C/c1ccco1)c1ccncc1	i	i	i	i	i	nt	nt
CCN1CCCC1CNC(=O)c1[nH]c2ccc(OC)cc2c1C (stereo unspecified)	i	45	i	i	i	+	+
COC(=O)Nc1nnc(-c2ccc(OC)cc2)s1	i	43.2	nt	i	i	58.2	56.2
O=C1NC(Cc2cnc[nH]2)C(=O)N2CCCC12 (stereo unspecified)	i	nt	nt	nt	nt	nt	nt
COc1ccc(C2Nc3ccccc3C(=O)N2Cc2ccccc2)cc1CN1CCOCC1 (stereo unspecified)	i	97	nt	i	i	58	50
CCN(C(=O)c1cnc(NC(C)C)cc1C(F)(F)F)c1ccc(Cl)cc1Cl	i	50.6	i	i	i	85.2	62.1
Cc1ccc(/C=N/NC(=O)c2c(C)nc3ccc(Br)cn23)cc1	i	i	i	i	i	nt	nt
COC(=O)C1=C(C)N(Cc2cccc(C(F)(F)F)c2)C(=NCc2cc(OC)c(OC)c(OC)c2)NC1c1cccc(Cl)c1 (stereo unspecified)	i	nt	nt	nt	nt	nt	nt
O=C(CN1C(=O)CCSc2ccccc21)Nc1ccc(Cl)c(Cl)c1	i	nt	nt	nt	nt	nt	nt
CCOC(=O)Nc1ccc2c(c1)nc1n2CCN(CCOC)C1	i	36.1	i	i	i	75.0	73.4
O=C(C(=O)N1CCC(CNC(=O)C2COc3ccccc3O2)CC1)c1cc2ccccc2o1 (stereo unspecified)	i	nt	nt	nt	nt	nt	nt
CCOc1ccc(-n2c(SCC(=O)Nc3ccccc3-c3ccccc3)nnc2-c2ccncc2)cc1	i	nt	nt	nt	nt	nt	nt
Cc1cccc(CN2C(=O)/C(=C\c3ccc(C(=O)NCCCN4CCN(C)CC4)cc3)Oc3ccccc32)c1	i	81	i	i	i	i	i
CC(C)NC(=O)COC(=O)c1ccc(Cl)c(S(=O)(=O)N2CCCC2)c1	i	40	nt	i	i	124	95
COc1ccc(OC)c(C2/C(=C(/O)c3ccccc3)C(=O)C(=O)N2Cc2ccco2)c1 (stereo unspecified)	i	i	i	i	i	nt	nt
Cc1ccc(-c2c(C#N)c(N)nc3c2CCCCC3)cc1	i	i	i	i	i	nt	nt
COc1ccccc1N1C(=O)c2ccccc2NC1c1cc(OC)c(OC)c(OC)c1 (stereo unspecified)	i	55	i	i	i	96	65
O=C(COC(=O)c1cc(-c2cccs2)nc2ccccc12)NC1CCS(=O)(=O)C1 (stereo unspecified)	i	48	i	i	i	44	29
Oc1c(Cl)cc(Cl)cc1/C=N/NC(=S)NC1CC2C=CC1C2 (stereo unspecified)	i	35.1	i	i	i	58.6	57.0
OC[C@@H]1[C@@H](c2ccc(Cl)cc2)C(c2ccc(F)cc2)=NN1c1ccccc1	i	60	nt	i	nt	150	98
COC(OC)c1ccc(C#N)c(=O)[nH]1	i	58.1	i	i	i	i	i
COc1ccccc1NC(=O)N1CCCC1C(=O)Nc1ccc2c(c1)OCO2 (stereo unspecified)	i	28	i	i	i	99	86
